The panel holds about 83,000 compounds, 20% with a hit somewhere; the sample as a whole holds those more often.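 Results are percent growth after 48 hours of single-concentration exposure. 100 means growth as in untreated cells, lower positive values show inhibition; negative values down to -100 show cell death.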 Values without a mark were called inactive. Calls of active or inactive are those of the source.
Test system: NCI-H226 lung
Experiment: NCI-60 one-dose screen, 48 h (100 = growth as untreated, 0 = no growth, -100 = all killed)
Details: 10 µM unless noted
Experimental: Growth inhibition of the NCI-H226 human Non-Small Cell Lung tumor cell line is measured as a screen for anti-cancer activity. Cells are grown in 96 well plates and exposed to the test compound for 48 hours. Compounds are tested at a single concentration, which is 10^-5 M for most compounds. The reported endpoint is percent growth (GI% or GIPRCNT), where numbers from 0 - 100% represent growth inhibition, and numbers from -100% - 0 represent cell death. For example, a value of 40 represents 60% growth inhibition. A value of 0 means no net growth occurred over the course of the experiment. A value of -40 indicates 40% of cells at the beginning of the experiment died by the end of the experiment. A value of -100 means all cells are dead at the end of the experiment.
NCI-60 Human Tumor Cell Lines Screen was performed using the standard one-dose NCI protocol, which is described in more detail at https://dtp.cancer.gov/discovery_development/nci-60/default.htm.
Compounds with GIPRCNT values below 10 were considered active. Activity score was based on GIPRCNT using the following formula: […]
Score is 0 for GIPRCNT values of 100 or above, 50 for GIPRCNT values of 0, and 100 for GIPRCNT values of -100.

| Structure (SMILES) | growth |
| --- | --- |
| C=C(C)[C@@H]1CC[C@]2(C(=O)NS(=O)(=O)c3ccccc3)CC[C@]3(C)[C@H](CC[C@@H]4[C@@]5(C)CC[C@H](OC(=O)NS(=O)(=O)c6ccccc6)C(C)(C)[C@@H]5CC[C@]43C)[C@@H]12 | 30.9% |
| FC(F)(F)c1cc(-c2nnc3n2N=C(Cl)CS3)cc(C(F)(F)F)c1 | 99.8% |
| CCOC(=O)C1C(=O)C=C(c2ccccc2)CC1c1sc(N(C)Cc2ccccc2)nc1Cl (stereo not given) | 85.8% |
| COc1ccc(Oc2nc(Nc3ccc(N4CCOCC4)cc3)ncc2NC(=O)Nc2cccc(OC)c2)cc1 | 42.1% |
| Clc1cccc(CNc2c3ccccc3nc3ccccc23)c1 | 48% |
| Cc1cccc(N=NC(=S)NNc2cccc(C)c2)c1 | 101% |
| O=S1(=O)NCCN1CCNc1nccc(-c2c(-c3cccc(O)c3)nc3sccn23)n1 | 105% |
| CCc1c(C)c2ccc(O)c(-c3cc(-c4ccccc4)c(C#N)c(=O)[nH]3)c2oc1=O | 83.8% |
| C[C@@H]1N=C(c2ccc3ccccc3c2)Nc2nc3ccccn3c2C1=O | 64.5% |
| Cc1cc(O)c2cc3c(O)c(O)ccc3cc2c1 | 115% |
| COc1cc2c(c(OC)c1O)C(=O)C(OC)C(c1ccc(O)c(O)c1)O2 (stereo not given) | 16.8% |
| CC(C)[C@@H]1C=C2CC[C@H]3[C@](C)(CN)CCC[C@]3(C)[C@H]2CC1 | 98.7% |
| Cc1ccc(C(CN(C)C)C(=O)c2ccccc2)cc1 (stereo not given) | 80.9% |
| COc1cc(C2CC(=O)Nc3c2cnn3C)cc(OC)c1OC (stereo not given) | 104% |
| CC(=O)Nc1c(Br)cc2c(c1Br)Cc1cc(Br)ccc1-2 | 85% |
| CCNC(=O)c1ccc2c(c1)nc(-c1ccc(Cl)cc1)n2-c1cc(C(C)(C)C)[nH]n1 | 46.9% |
| CNCCCn1c2c(c3ccc(Cl)cc3c1=O)C(=O)c1cc(OC)cnc1-2 | 43% |
| C=C1C(=O)O[C@H]2[C@H]1CC/C(COC(=O)NCc1[nH]nc3ccccc13)=C\CC[C@@]1(C)O[C@@H]21 | 65.4% |
| COc1ccc(-c2nc3ccccc3n3cccc23)cc1 | 94.7% |
| CC(=O)Oc1c(Cl)c(Cl)c(Cl)c(Cl)c1Cl | 103% |

| Structure (SMILES) | growth |
| --- | --- |
| CCn1c(Cc2ccccc2Nc2c(Cl)cccc2Cl)nnc1SCC(=O)Nc1cccc(OC)c1 | 83.3% |
| CCOC(=O)c1cc(C(=O)OCC)c(C)nc1C | 105% |
| CCC1N=C(N)N=C(N)N1c1ccc(Cl)cc1 (stereo not given) | 96.5% |
| O=C1OCC2=C1C(c1ccccc1)c1cc3c(cc1N2CCO)CCC3 (stereo not given) | 27% |
| O=P(O)(O)C(O)(Cc1cccnc1)P(=O)(O)O | 111% |
| CC(C)c1nc2ccccc2n1CC(=O)N/N=C/c1cccc(O)c1 | 105% |
| CN1C(=O)N(C)C2C1NN=c1s/c(=C\c3ccc(Br)cc3)c(=O)n12 (stereo not given) | 59.8% |
| COc1ccc(/C=C/c2nc3ccccc3c(=O)n2-c2ccc(C#Cc3ccc(C(C)(C)C)cc3)cc2C)c(OC)c1 | 87.3% |
| COc1ccc2[nH]cc(C3(c4c[nH]c5ccc(OC)cc45)C(=O)Nc4ccc(F)cc43)c2c1 | 70% |
| O=C1OCC2=C1C(c1ccccc1)c1cc3c(cc1N2CCO)OCO3 (stereo not given) | 49% |
| CC1(C)CN(CCNc2nccc(-c3c(-c4cccc(O)c4)nc4sccn34)n2)S(=O)(=O)N1 | 87.5% |
| COc1cc(OC)cc(-c2ccc(-c3ccc(C(=N)N)s3)s2)c1 | -65.3% (active) |
| CCOC(=O)C(CCCCC(NC(C)=O)(C(=O)OCC)C(=O)OCC)(NC(C)=O)C(=O)OCC | 105% |
| O=[N+]([O-])c1ccc(SSc2ccc([N+](=O)[O-])cc2Cl)c(Cl)c1 | 87.5% |
| O=C(/C=C/c1ccccc1)c1c[nH]c2ccccc2c1=O | 8.22% (active) |
| COc1cc(-c2nn(C(=O)NCCN3CCN(C)CC3)cc2-c2ccncc2)ccc1Cl | 27.1% |
| CC(=O)Nc1ccc(/C=N/N2CCCCCC2)cc1 | 92% |
| COc1cc(/C=C2\CN(C(=O)OC(C)(C)C)C/C(=C\c3ccc(O)c(OC)c3)C2=O)ccc1O | 94.6% |
| NC(=S)N1N=C(c2ccc(Cl)cc2)CC1c1cc2ccccc2[nH]c1=O (stereo not given) | 113% |
| N=C(N)c1ccc(-c2ccc(-c3ccco3)o2)cc1F | 67.4% |

Source: PubChem BioAssay (NCI)
